The values that follow come from ChEMBL document CHEMBL2218924, “A broad activity screen in support of a chemogenomic map for kinase signalling research and drug discovery” (Biochem J, 2013).

The residual activity is the signal under treatment as a percentage of the control signal.

Test [1] has as its target T1, Ephrin type-B receptor 3 (Homo sapiens) (UniProt P54753).
T1 sequence (whole entry): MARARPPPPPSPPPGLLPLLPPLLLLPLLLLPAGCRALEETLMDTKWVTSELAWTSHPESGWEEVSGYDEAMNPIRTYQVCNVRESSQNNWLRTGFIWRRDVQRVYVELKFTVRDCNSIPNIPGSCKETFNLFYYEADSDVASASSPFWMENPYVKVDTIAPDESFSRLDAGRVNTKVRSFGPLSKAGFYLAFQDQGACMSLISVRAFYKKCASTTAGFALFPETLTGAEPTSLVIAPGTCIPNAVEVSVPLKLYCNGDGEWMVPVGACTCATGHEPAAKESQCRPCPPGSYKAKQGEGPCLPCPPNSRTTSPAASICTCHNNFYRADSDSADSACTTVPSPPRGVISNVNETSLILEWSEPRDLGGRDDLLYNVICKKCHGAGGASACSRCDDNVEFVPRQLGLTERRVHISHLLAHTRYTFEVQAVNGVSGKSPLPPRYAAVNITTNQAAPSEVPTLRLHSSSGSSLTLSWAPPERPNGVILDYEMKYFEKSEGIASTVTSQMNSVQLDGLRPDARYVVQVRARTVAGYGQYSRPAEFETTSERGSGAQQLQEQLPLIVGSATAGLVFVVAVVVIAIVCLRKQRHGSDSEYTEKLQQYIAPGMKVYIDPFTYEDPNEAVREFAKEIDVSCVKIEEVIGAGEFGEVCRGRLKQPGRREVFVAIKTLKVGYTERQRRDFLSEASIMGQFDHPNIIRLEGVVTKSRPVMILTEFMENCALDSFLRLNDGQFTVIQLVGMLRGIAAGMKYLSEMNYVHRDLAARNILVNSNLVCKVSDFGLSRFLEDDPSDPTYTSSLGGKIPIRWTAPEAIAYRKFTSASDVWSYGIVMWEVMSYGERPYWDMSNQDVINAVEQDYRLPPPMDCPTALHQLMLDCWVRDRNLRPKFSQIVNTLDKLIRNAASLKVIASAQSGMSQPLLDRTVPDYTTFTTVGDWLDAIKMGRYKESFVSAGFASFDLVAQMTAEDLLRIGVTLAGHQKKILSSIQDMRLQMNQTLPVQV
The following applies: at 10 µM.

Test [2] addresses T2, Ephrin type-B receptor 4 (Homo sapiens) (UniProt P54760).
T2 sequence (whole entry): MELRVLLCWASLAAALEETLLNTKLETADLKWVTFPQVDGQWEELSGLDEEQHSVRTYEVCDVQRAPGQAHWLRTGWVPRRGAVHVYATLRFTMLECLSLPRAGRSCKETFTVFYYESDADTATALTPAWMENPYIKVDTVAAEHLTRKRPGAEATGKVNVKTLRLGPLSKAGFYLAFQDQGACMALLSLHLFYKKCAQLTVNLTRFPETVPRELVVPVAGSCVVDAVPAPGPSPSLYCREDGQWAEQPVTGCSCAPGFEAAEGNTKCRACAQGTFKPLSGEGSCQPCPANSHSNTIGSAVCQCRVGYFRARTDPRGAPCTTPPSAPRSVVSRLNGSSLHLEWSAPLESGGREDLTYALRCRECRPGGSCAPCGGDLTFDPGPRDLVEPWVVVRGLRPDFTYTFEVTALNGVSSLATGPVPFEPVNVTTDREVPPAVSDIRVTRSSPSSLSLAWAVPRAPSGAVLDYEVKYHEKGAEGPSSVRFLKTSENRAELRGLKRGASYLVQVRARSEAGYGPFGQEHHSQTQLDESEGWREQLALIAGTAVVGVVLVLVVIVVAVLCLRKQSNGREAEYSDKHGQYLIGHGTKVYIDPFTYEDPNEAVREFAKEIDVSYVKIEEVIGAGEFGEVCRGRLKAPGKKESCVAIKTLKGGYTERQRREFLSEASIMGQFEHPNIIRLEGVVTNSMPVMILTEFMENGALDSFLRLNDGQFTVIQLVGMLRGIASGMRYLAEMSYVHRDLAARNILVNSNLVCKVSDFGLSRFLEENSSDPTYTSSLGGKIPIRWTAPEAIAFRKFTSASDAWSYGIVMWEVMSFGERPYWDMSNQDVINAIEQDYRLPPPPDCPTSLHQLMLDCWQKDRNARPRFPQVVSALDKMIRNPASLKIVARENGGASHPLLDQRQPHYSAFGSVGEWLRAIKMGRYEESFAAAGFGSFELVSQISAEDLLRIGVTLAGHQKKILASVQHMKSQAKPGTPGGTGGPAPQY
Conditions: at 1 µM; call rule not given here.

Test [3] addresses T3, Ephrin type-B receptor 1 (Homo sapiens) (UniProt P54762).
T3 sequence (whole entry): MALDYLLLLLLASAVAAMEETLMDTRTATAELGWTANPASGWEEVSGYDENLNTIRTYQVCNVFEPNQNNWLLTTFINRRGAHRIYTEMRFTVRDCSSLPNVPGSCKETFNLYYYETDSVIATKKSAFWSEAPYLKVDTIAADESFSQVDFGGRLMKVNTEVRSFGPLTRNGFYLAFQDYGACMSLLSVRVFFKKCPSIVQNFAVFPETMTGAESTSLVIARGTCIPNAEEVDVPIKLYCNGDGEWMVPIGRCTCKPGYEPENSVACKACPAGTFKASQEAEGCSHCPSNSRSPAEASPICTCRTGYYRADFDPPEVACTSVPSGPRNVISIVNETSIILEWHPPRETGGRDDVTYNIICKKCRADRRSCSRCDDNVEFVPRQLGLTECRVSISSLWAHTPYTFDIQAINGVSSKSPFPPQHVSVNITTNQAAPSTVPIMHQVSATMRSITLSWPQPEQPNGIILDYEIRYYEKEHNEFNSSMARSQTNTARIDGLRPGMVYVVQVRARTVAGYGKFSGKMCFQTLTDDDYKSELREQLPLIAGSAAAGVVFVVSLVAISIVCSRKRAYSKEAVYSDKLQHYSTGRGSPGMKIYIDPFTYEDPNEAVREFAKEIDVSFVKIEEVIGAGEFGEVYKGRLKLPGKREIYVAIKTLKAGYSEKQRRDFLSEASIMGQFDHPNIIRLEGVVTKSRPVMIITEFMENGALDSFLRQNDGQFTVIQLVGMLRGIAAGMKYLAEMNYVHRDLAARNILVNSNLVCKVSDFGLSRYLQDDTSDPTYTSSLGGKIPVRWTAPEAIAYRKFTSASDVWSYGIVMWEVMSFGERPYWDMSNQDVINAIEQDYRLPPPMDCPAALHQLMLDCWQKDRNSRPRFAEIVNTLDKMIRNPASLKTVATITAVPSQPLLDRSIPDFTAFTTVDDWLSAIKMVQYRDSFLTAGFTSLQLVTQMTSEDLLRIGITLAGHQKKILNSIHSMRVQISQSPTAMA
Conditions: at 10 µM.

For test [4], the target named is T4, Ephrin type-B receptor 2 (Homo sapiens) (UniProt P29323).
T4 sequence (whole entry): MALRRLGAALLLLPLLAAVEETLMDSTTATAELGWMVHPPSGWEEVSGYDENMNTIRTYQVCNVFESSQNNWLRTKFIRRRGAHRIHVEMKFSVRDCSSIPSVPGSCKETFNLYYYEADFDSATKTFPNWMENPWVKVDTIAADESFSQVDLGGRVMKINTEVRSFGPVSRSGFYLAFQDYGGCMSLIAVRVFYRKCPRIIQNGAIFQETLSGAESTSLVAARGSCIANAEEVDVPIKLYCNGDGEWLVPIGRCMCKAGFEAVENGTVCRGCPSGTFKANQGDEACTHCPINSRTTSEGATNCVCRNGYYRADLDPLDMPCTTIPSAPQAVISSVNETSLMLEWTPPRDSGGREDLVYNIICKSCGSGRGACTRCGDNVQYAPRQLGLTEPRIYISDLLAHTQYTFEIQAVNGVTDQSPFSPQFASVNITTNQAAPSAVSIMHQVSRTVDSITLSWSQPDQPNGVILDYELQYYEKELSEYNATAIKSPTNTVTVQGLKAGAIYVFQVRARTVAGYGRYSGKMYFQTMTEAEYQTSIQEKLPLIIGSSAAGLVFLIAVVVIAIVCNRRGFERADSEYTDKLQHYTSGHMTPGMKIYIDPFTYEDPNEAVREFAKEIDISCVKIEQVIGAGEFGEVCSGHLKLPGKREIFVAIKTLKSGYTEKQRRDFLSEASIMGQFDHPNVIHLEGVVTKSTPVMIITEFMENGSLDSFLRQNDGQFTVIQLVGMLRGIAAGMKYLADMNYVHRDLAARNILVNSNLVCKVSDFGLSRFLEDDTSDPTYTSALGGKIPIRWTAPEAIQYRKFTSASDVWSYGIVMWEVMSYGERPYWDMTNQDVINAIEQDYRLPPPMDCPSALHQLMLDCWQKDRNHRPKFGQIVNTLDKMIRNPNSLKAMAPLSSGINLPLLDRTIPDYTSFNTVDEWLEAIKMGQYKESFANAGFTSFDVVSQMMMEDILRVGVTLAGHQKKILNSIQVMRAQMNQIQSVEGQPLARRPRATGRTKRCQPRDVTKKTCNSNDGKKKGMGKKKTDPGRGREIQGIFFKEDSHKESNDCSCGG
Conditions: at 1 µM.

The target of test [5] is T4, Ephrin type-B receptor 2 (Homo sapiens). The following applies: at 10 µM.
In test [6] the target is T2, Ephrin type-B receptor 4 (Homo sapiens). Conditions: at 10 µM.
For test [7], the target named is Receptor tyrosine-protein kinase erbB-4 (Homo sapiens) (UniProt Q15303). The following applies: at 1 µM.
Receptor tyrosine-protein kinase erbB-4 (Homo sapiens), sequence (Q15303 whole entry): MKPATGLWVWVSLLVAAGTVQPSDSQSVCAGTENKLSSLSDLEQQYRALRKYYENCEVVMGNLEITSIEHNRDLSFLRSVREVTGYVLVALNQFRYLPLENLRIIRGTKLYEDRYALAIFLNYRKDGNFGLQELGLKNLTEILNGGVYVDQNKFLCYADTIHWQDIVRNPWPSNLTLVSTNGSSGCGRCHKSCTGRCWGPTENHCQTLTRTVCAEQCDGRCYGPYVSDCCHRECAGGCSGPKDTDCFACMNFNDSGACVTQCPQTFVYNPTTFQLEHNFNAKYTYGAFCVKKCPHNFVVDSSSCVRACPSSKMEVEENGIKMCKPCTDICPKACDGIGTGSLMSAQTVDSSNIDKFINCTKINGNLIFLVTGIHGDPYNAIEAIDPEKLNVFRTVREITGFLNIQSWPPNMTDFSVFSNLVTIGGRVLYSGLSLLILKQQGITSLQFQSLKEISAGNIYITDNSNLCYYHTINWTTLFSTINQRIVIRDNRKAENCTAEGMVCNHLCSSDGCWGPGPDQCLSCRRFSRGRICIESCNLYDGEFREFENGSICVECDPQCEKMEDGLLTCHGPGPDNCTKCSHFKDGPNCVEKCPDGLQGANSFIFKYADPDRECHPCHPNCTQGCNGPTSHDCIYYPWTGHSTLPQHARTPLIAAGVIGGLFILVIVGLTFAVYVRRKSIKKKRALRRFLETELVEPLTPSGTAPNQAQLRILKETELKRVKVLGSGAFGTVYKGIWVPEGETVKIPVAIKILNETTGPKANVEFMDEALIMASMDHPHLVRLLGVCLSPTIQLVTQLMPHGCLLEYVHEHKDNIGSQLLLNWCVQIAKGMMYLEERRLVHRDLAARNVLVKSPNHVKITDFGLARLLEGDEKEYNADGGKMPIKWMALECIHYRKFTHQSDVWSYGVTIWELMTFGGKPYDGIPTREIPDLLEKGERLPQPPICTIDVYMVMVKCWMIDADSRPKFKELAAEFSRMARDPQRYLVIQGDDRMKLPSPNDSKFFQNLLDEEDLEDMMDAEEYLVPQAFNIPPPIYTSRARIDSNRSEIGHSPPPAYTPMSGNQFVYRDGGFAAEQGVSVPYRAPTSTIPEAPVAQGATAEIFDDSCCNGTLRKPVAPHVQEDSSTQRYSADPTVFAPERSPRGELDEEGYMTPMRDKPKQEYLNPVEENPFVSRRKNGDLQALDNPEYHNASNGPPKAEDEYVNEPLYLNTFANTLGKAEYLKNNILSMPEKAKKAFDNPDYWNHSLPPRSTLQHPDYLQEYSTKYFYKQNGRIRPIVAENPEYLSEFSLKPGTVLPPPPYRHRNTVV
Test [8] has the same target. Conditions: at 10 µM.
Test [9] has as its target Focal adhesion kinase 1 (Homo sapiens) (UniProt Q05397). Conditions: at 1 µM.
Test [10] has as its target T1, Ephrin type-B receptor 3 (Homo sapiens). The following applies: at 1 µM.

Each structure is given as a SMILES string.

Focal adhesion kinase 1 (Homo sapiens), sequence (Q05397 2-1052 limits assumed): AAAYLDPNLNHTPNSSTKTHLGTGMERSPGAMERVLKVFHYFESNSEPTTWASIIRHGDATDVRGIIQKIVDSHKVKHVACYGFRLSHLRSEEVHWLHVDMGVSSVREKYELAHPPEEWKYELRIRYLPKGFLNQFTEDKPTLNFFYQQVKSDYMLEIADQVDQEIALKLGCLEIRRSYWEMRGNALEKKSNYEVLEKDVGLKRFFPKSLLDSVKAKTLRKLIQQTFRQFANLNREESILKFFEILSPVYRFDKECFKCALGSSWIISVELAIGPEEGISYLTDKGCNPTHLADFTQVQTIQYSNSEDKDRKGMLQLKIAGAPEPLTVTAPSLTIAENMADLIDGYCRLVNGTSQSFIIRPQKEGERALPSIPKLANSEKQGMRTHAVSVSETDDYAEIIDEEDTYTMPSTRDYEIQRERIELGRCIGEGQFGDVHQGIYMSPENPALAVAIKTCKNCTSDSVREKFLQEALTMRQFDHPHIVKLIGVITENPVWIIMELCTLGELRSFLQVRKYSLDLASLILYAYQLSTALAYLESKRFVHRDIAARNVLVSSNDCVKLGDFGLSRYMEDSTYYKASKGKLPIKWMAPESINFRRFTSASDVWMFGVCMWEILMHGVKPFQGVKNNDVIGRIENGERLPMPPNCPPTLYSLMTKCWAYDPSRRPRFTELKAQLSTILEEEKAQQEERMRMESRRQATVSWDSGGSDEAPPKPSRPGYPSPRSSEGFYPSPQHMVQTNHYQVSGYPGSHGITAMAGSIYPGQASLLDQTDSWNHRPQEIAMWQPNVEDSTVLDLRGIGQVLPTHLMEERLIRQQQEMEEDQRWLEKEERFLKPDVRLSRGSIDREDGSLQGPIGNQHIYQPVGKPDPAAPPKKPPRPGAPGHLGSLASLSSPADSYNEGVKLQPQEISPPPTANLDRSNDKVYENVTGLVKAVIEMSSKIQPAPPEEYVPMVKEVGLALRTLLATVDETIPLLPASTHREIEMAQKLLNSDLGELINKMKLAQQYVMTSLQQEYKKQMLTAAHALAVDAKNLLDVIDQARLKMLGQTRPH

In the case of `CN[C@@H]1C[C@H]2O[C@@](C)([C@@H]1OC)n1c3ccccc3c3c4c(c5c6ccccc6n2c5c31)C(=O)NC4`, the residual activity in [1] stood at 131%; in [2], 79%.

With `CCn1cnc2c(Nc3cccc(Cl)c3)nc(N[C@@H]3CCCC[C@@H]3N)nc21`, the residual activity in test [3] stood at 1%; in test [4], 56%; in test [5], 0%; in test [2], 51%; in test [6] it was 9%; in test [7], 83%. For the same molecule, the residual activity in test [8] was 68%; in test [9], 53%.

With `COc1ccc2c(c1)/C(=C/c1cnc[nH]1)C(=O)N2`, the residual activity in [3] was 59%; in test [5], 97%; in test [2] it was 98%; in test [6], 77%; in test [7] it was 127%; in [9], 99%.

As for `O=[N+]([O-])/C=C/c1ccc2c(c1)OCO2`, the residual activity is 116% in test [3]; 116% in [4]; 124% in test [5]; 117% (inactive) in [10]; 111% in test [1]; 114% in test [2]. The residual activity in test [6] turned out to be 127%; in test [7], 86%; in test [8], 101%; in test [9], 141%.

Consider `C[S+]([O-])c1ccc(-c2nc(-c3ccc(F)cc3)c(-c3ccncc3)[nH]2)cc1` (stereo not given), for which the residual activity is 56% in test [3]; 101% in test [4]; 61% in test [5]; 114% (inactive) in [10]; 105% in [1]; 107% in test [2]. Further, the residual activity amounted to 41% in test [6], 115% in test [7], 82% in [8] and 125% in test [9].

In the case of `N/C(=N\[N+](=O)[O-])N/N=C\c1ccc(-c2cccc([N+](=O)[O-])c2)o1`, the residual activity in test [2] was 90%; in test [6], 90%; in test [7], 100%; in test [8], 88%.

As for `c1cc(-c2cnn3cc(-c4ccc(OCCN5CCCCC5)cc4)cnc23)ccn1`, the residual activity in [3] is 0%; in [4], 25%; in test [5] it was 0%; in test [10], 118% (inactive); in test [1], 117%; in test [2] it was 20%. For the same molecule, the residual activity in test [6] was -1%; in test [7] it was 129%; in test [8] it was 100%; in test [9], 123%.

With `O=C1c2ccccc2-c2nc3nnnn3nc21`, the residual activity in [5] was 138%; in [10], 108% (inactive); in test [1], 133%; in test [2] it was 118%; in test [6], 115%; in test [7] it was 106%.

As to `CC(C)[C@H](CO)Nc1nc(Nc2cccc(Cl)c2)c2ncn(C(C)C)c2n1`, the residual activity in test [3] turned out to be 15%; in test [4] it was 71%; in test [5] it was 3%; in test [2], 37%; in test [6], 4%; in test [9] it was 65%.

`COc1cc2ncnc(Nc3ccc(OCc4ccccc4)cc3)c2cc1OC`: the residual activity is 106% in test [3]; 118% in test [4]; 114% in [5]; 117% (inactive) in test [10]; 100% in test [1]; 117% in [2]. Also, the figures for the residual activity in test [6] and in [9] were 132% and 136%, respectively.
